Source: PubChem BioAssay
Most compounds without a hit are left out; they make up all but 3.5% or so of the library.
TEAD-YAP inh = TEAD-YAP interaction inhibition, primary screen, TEAD-YAP interaction inhibitor project, luminescence, HEK-TIYL cells; inhibition, % at 9.12 µM; TEAD-Gal4/YAP UAS-luciferase luminescence; 1.4% of 640,000 active; in the data active = inhibition above about 32%
GPR151 activ = activators of human GPR151, primary screen, cell-based, PathHunter beta-arrestin, luminescence; G-protein coupled receptor 151 (Homo sapiens), Q8TDV0; PathHunter beta-arrestin GPR151 cells; activation, % at 11.2 µM; 1% of 650,000 active; AID 1508602, 2020; in the data active = activation above about 4.9%
MITF primary = MITF inhibitors, primary screen, biochemical, AlphaScreen, human; Microphthalmia-associated transcription factor (Homo sapiens), O75030; AlphaScreen MITF homodimerization, bead proximity signal; inhibition, % at 2.6 µM; 0.91% of 650,000 active; AID 1259374, 2018; in the data active = inhibition above about 50%
Target sequence (O75030 whole entry, looked up): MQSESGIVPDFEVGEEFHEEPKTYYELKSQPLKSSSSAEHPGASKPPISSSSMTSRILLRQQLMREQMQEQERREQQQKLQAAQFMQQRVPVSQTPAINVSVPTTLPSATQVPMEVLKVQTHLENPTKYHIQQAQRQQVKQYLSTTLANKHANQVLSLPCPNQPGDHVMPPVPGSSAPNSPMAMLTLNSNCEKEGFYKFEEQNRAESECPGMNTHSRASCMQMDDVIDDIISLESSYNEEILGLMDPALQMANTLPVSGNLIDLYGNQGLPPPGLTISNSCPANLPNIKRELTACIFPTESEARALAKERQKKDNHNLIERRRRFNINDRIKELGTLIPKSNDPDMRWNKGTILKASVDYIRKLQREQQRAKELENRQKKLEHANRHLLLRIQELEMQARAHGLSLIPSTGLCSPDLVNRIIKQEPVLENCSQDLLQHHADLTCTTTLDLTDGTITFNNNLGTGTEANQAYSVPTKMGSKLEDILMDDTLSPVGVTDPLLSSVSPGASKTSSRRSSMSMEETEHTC
FBW7 act = FBW7 E3 ligase activators, primary screen, biochemical, AlphaScreen, human; AlphaScreen FBW7–phospho-cyclin E peptide binding, activator screen; normalized activity (activation), % at 26.1 µM; 0.13% of 650,000 active; F-box/WD repeat-containing protein 7 (Homo sapiens), Q969H0; in the data active = normalized activity above about 1.9%;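 also: purified mutant Fbw7 with reduced substrate affinity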
GPR151 conf act = GPR151 activators, triplicate retest, confirmation, cell-based, PathHunter beta-arrestin, luminescence | shares compounds with GPR151 activ | GPR151 PathHunter beta-arrestin cells, 90 min; % of EA-reagent control over plate median | activation, % at 11.2 µM | 6,700 tested, under 10 active | AID 1508609, 2020;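 active = mean percent activation across replicates above the confirmation screen cutoff of 4.91%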
GPR119 counter = GPR119 activators in beta-arrestin cells, counter-screen for GPR151 activator project, cell-based, PathHunter beta-arrestin, luminescence, triplicate; 0.3% of 6,700 active; shares compounds with GPR151 activ; 90 min; 0 = compound-well median, 100 = enzyme-acceptor control; activation, % at 11.2 µM;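 active = mean percent activation in the counterscreen above 29.09%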;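 also: counterscreen on off-target GPR119 to flag nonselective hits from the GPR151 activator screen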
Large screens that a line does not name were inactive (follow-up assays come after a bar, where shown).

Cc1ccccc1CN1CCN(Cc2cccc(OCCO)c2)CC1CCO (stereo not given)	GPR151 activ 5.9 | GPR151 conf act inactive | GPR119 counter inactive
COc1cccc(C(=O)NC(/C=C/c2ccccc2)c2cc(Cl)c3cccnc3c2O)c1 (stereo not given)	none
COc1ccc2c(c1)CC(c1nc3ccc(-c4cn[nH]c4)cc3[nH]1)NC2 (stereo not given)	none
CC(C)Oc1ccc(C(=O)NC(=S)N2CCOCC2)cc1	GPR151 activ 13 | GPR151 conf act inactive | GPR119 counter inactive
O=C(O)c1cc(N2C(=O)C3C4C=CC(C4=C(c4ccccc4)c4ccccc4)C3C2=O)ccc1Cl (stereo not given)	GPR151 activ 5.1 | GPR151 conf act inactive | GPR119 counter inactive
CC1CCCCC1NC(=O)c1ccc2c(=O)n(C3CCCC3)c(=O)[nH]c2c1 (stereo not given)	none
CCOc1cc(C=C(C#N)C#N)ccc1OC(=O)c1cccs1	GPR151 activ 12 | GPR151 conf act inactive | GPR119 counter inactive
C=C(C)CNC(=S)N/N=C/C(C)c1ccccc1 (stereo not given)	none
CC(Cl)(Cl)C(=O)OC1=C(Sc2ccc([N+](=O)[O-])cc2)C(=O)CCC1	none
C=CCOc1ccc(C(=O)Nc2ccccc2Br)cc1	none
CCOc1ccc(CN2CCN(S(=O)(=O)CC)CC2)cc1	none
Cn1c(=O)[nH]c(=O)c2c1nc(NCCCN1CCOCC1)n2CCO	GPR151 activ 10.1 | GPR151 conf act inactive | GPR119 counter inactive
CCC(C)NCCOCCOc1ccc(Br)cc1 (stereo not given)	none
COCCNC(=O)c1c(N)n(CCc2ccc(OC)c(OC)c2)c2nc3ccccc3nc12	GPR151 activ 10 | GPR151 conf act inactive | GPR119 counter inactive
CN1C(=O)S/C(=C/c2ccc(OCc3cccc(C(=O)O)c3)cc2)C1=O	none
CNc1cc(N2CCN(S(=O)(=O)c3ccc4c(c3)CCCC4)CC2)ccc1[N+](=O)[O-]	GPR151 activ 13.4 | GPR151 conf act inactive | GPR119 counter inactive
CCOc1nnc(-c2ccc(OC)cc2)c2ccccc12	none
COC(=O)C1C(=O)NC(SCC(=O)Nc2ccc(C)c(Cl)c2)=C(C#N)C1c1cc(OC)c(OC)c(OC)c1 (stereo not given)	none
O=C(CCCCC(=O)Nc1ccc(F)cc1F)Nc1ccc(F)cc1F	none
CCOc1ccc(-c2cnc(N)n2C)cc1	GPR151 activ 5.4 | GPR151 conf act inactive | GPR119 counter inactive
CN1CCN(Cc2ccc(NC(=O)NCc3cccc4ccccc34)cc2)CC1	GPR151 activ 7.0 | GPR151 conf act inactive | GPR119 counter inactive
O=C(O)/C=C/c1ccc(N2C(=O)CC(Cc3ccc(Cl)cc3)C2=O)cc1 (stereo not given)	none
CCOC(=O)C1=C(C)OC(N)=C(C#N)C1c1ccc(F)c(Br)c1 (stereo not given)	GPR151 activ 9.6 | GPR151 conf act inactive | GPR119 counter inactive
COc1ccccc1CN1CCCCCC1	none
NC(=O)C1(Nc2ccccc2)CCCCC1	GPR151 activ 6.8 | GPR151 conf act inactive | GPR119 counter inactive
CCN(C(=O)c1ccco1)c1nc2c(s1)CCc1oc(C)cc1-2	none
CO/C(=N\S(=O)(=O)c1ccc(Cl)cc1)c1ccccc1	GPR151 activ 5.9 | GPR151 conf act inactive | GPR119 counter inactive
C=CCn1c(N)c(C(=O)NCCc2ccc(OC)c(OC)c2)c2nc3ccccc3nc21	GPR151 activ 14 | GPR151 conf act inactive | GPR119 counter inactive
O=S(=O)(c1ccc(Nc2nc3ccccc3n3nnnc23)cc1)N1CCOCC1	GPR151 activ 5.1 | GPR151 conf act inactive | GPR119 counter inactive
CN(C)c1ccc(C(=S)N2CCOCC2)cc1	GPR151 activ 9.7 | GPR151 conf act inactive | GPR119 counter inactive
COc1ccc(S(=O)(=O)NCC2CCCN(CCCC3CCCC3)C2)cc1 (stereo not given)	GPR151 activ 5.8 | GPR151 conf act inactive | GPR119 counter inactive
